Drawing on PubChem BioAssay (NCATS), this text covers Potency for 14 compounds.

Inconclusive results are not listed. Active and inactive are the calls of the source. Calls come from the whole dose curve; as a rule, active = well fitted curve in the direction sought with a large enough effect; inconclusive = small, poorly fitted or top-dose-only effect, or another doubt; inactive = no such curve, though single readings can be large; an effect the other way counts as inactive or inconclusive.

Assay [1] is described as follows: Quantitative High-Throughput drug screen in 47 multiple myeloma cell lines against the NCATS MIPE library collection: FR4_PLB cell viability assay (AID 1918924; note: nearly all actives have a fitted effect of over 35% in size; note: potency is the fitted concentration of half-maximal effect). In outline: (§1)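 Luminescent ATP measurement with CellTiter-Glo gives viability, scaled between DMSO-only wells (100%) and media-only wells (0%). Cells, 500 per well, faced library compounds for 48 hours at 37C.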

The nature of assay [2]: Quantitative High-Throughput drug screen in 47 multiple myeloma cell lines against the NCATS MIPE library collection: Delta47_JCRB cell viability assay (AID 1918925; note: nearly all actives have a fitted effect of over 45% in size; note: potency is the fitted concentration of half-maximal effect). In short, it runs like this: (§2)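 Myeloma cell lines, 500 cells per well, exposed to MIPE 4.0 library compounds for 48 h at 37C, 5% CO2. Viability from ATP by CellTiter-Glo luminescence; normalised to DMSO (100%) and media-only (0%) wells.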

Assay [3] can be described thus: Quantitative High-Throughput drug screen in 47 multiple myeloma cell lines against the NCATS MIPE library collection: EJM_DSMZ cell viability assay (AID 1918926; note: nearly all actives have a fitted effect of over 30% in size; note: potency is the fitted concentration of half-maximal effect). In outline:
as §2

The nature of assay [4]: Quantitative High-Throughput drug screen in 47 multiple myeloma cell lines against the NCATS MIPE library collection: Karpas620_DSMZ cell viability assay (AID 1918959). Note: nearly all actives have a fitted effect of over 30% in size. Note: potency is the fitted concentration of half-maximal effect. In short, it runs like this: as §1
Assay [5] in a line: Quantitative High-Throughput drug screen in 47 multiple myeloma cell lines against the NCATS MIPE library collection: KMM1_JCRB cell viability assay (AID 1918960). Note: nearly all actives have a fitted effect of over 30% in size. Note: potency is the fitted concentration of half-maximal effect. In outline: (§3)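 Luminescence from CellTiter-Glo, taken after 5 min at room temperature, reports cellular ATP as viability. Cells (500 per well) had been treated 48 h at 37 °C with MIPE 4.0 compounds, scaled between DMSO and medium-only controls.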

Assay [6] is described as follows: Quantitative High-Throughput drug screen in 47 multiple myeloma cell lines against the NCATS MIPE library collection: JIM3_ECACC cell viability assay (AID 1918963; note: nearly all actives have a fitted effect of over 35% in size; note: potency is the fitted concentration of half-maximal effect). In outline: as §1
The nature of assay [7]: Quantitative High-Throughput drug screen in 47 multiple myeloma cell lines against the NCATS MIPE library collection: JIM1_ECACC cell viability assay (AID 1918964; note: potency is the fitted concentration of half-maximal effect). In outline:
as §2

The nature of assay [8]: Quantitative High-Throughput drug screen in 47 multiple myeloma cell lines against the NCATS MIPE library collection: JJN3_DSMZ cell viability assay (AID 1918966; note: nearly all actives have a fitted effect of over 50% in size). In short, it runs like this: as §2
Assay [9] can be described thus: Quantitative High-Throughput drug screen in 47 multiple myeloma cell lines against the NCATS MIPE library collection: H1112_PLB cell viability assay (AID 1918967; note: nearly all actives have a fitted effect of over 30% in size; note: potency is the fitted concentration of half-maximal effect). In short, it runs like this:
as §2

A short description of assay [10]: Quantitative High-Throughput drug screen in 47 multiple myeloma cell lines against the NCATS MIPE library collection: KMS12BM_JCRB cell viability assay (AID 1918971). Note: nearly all actives have a fitted effect of over 35% in size. Note: potency is the fitted concentration of half-maximal effect. In short, it runs like this:
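CellTiter-Glo luminescence (ATP) after 48 h compound exposure, 37C/5% CO2; 500 cells/well; MIPE 4.0 approved/investigational drugs pinned in; DMSO = 100%, media only = 0% viability.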

Assay [11] can be described thus: Quantitative High-Throughput drug screen in 47 multiple myeloma cell lines against the NCATS MIPE library collection: AMO1_DSMZ cell viability assay (AID 1918927; note: nearly all actives have a fitted effect of over 30% in size; note: potency is the fitted concentration of half-maximal effect). In outline: as §2
Assay [12] can be described thus: Quantitative High-Throughput drug screen in 47 multiple myeloma cell lines against the NCATS MIPE library collection: KHM11_PLB cell viability assay (AID 1918962). Note: nearly all actives have a fitted effect of over 35% in size. Note: potency is the fitted concentration of half-maximal effect. In short, it runs like this:
as §1

The nature of assay [13]: Quantitative High-Throughput drug screen in 47 multiple myeloma cell lines against the NCATS MIPE library collection: INA6_PLB cell viability assay (AID 1918965; note: nearly all actives have a fitted effect of over 55% in size; note: potency is the fitted concentration of half-maximal effect). In short, it runs like this: (§4)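 Steps: seed 500 cells per well; pin-transfer MIPE 4.0 library; incubate 48 h at 37C, 5% CO2, humidified; add CellTiter-Glo, 5 min room temperature; read luminescence.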
A short description of assay [14]: Quantitative High-Throughput drug screen in 47 multiple myeloma cell lines against the NCATS MIPE library collection: KMS27_JCRB cell viability assay (AID 1918970). Note: nearly all actives have a fitted effect of over 30% in size. Note: potency is the fitted concentration of half-maximal effect. In outline:
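Each line is seeded at 500 cells per well and treated with library compounds for 48 hours under 37 °C, 5% CO2. CellTiter-Glo is then added for 5 min at room temperature before median relative luminescence is recorded.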

A short description of assay [15]: Quantitative High-Throughput drug screen in 47 multiple myeloma cell lines against the NCATS MIPE library collection: ARP1_JJKsccF8 cell viability assay (AID 1918928; note: nearly all actives have a fitted effect of over 40% in size; note: potency is the fitted concentration of half-maximal effect). In outline:
as §3

Assay [16] in a line: Quantitative High-Throughput drug screen in 47 multiple myeloma cell lines against the NCATS MIPE library collection: ARD_JJKsccE7 cell viability assay (AID 1918929; note: potency is the fitted concentration of half-maximal effect). In outline: as §2
Assay [17] is described as follows: Quantitative High-Throughput drug screen in 47 multiple myeloma cell lines against the NCATS MIPE library collection: Karpas25_ECACC cell viability assay (AID 1918968; note: nearly all actives have a fitted effect of over 35% in size; note: potency is the fitted concentration of half-maximal effect). In short, it runs like this:
as §2

A short description of assay [18]: Quantitative High-Throughput drug screen in 47 multiple myeloma cell lines against the NCATS MIPE library collection: Karpas417_ECACC cell viability assay (AID 1918961). Note: potency is the fitted concentration of half-maximal effect. The settings on record: Karpas417 myeloma viability, CellTiter-Glo ATP luminescence, 48 h; viability (% of DMSO): at 45.8 µM (top of the series). In outline:
as §4

`C[C@]12COC(=O)C[C@@H]1CC[C@@H]1[C@H]2CC[C@@]2(C)[C@H]1CC[C@]2(C)O`: the Potency result in assay [1], in assay [2], in [3], in assay [4], in assay [5] and in assay [6] was “inactive” each time. In addition, the Potency entry in assay [7], in assay [8] and in assay [9] was “inactive” throughout. Further, the Potency in assay [10] is 1180 nM (active).
For the compound `CCOC(=O)c1cncn1[C@H](C)c1ccccc1`, the Potency result in assay [1], in assay [2], in assay [3], in [11], in assay [5] and in assay [12] was “inactive” in each case. For the same compound, the Potency entry in assay [6], in assay [7], in assay [13], in assay [9] and in assay [14] was “inactive” throughout.
Consider `CC(=CCCC1=CCC(C2=CC(=O)OC2O)OC1O)CCC1=C(C)CCCC1(C)C` (centres undefined), for which the Potency entry in assay [1], in assay [2], in [3], in assay [15], in assay [16] and in [4] was “inactive” throughout. In addition, the Potency result in assay [6], in assay [7], in assay [13], in assay [9], in assay [17] and in [14] was “inactive” each time.
Take `COC[C@H]1OC(=O)c2coc3c2[C@@]1(C)C1=C(C3=O)[C@@H]2CC[C@H](O)[C@@]2(C)C[C@@H]1OC(C)=O`: the Potency in [1] was 3720 nM (active); in [2], 6.6 nM (active); in assay [11], 5260 nM (active); in assay [15] it was 332 nM (active); in assay [16], 6620 nM (active); in assay [4] it was 3720 nM (active). The Potency in assay [5] is 5900 nM (active); in assay [7], 1480 nM (active); in assay [13], 1180 nM (active); in assay [9] it was 1050 nM (active); in assay [14] it was 4690 nM (active); in assay [10], 3320 nM (active).
As to `O=c1[nH]c2ccccc2n1C1CCN(Cc2ccc(-c3[nH]c4cc5ncnc5cc4nc3-c3ccccc3)cc2)CC1`, the Potency is 23500 nM (active) in assay [1]; 1870 nM (active) in assay [2]; 20900 nM (active) in assay [3]; 14800 nM (active) in [15]; 18700 nM (active) in [16]; 1480 nM (active) in assay [18]. Also, the Potency in assay [6] is 5900 nM (active); in [7] it was 4690 nM (active); in assay [13], 1480 nM (active); in assay [9] it was 833 nM (active); in assay [14], 18700 nM (active); in assay [10] it was 20900 nM (active). Further, in assay [12], the Potency result is “inactive”.
In the case of `CC(C)(O)C(=O)Nc1ccc([N+](=O)[O-])c(C(F)(F)F)c1`, the Potency entry in [1] and in assay [15] was “inactive” each time. The Potency in [2] is 7430 nM (active); in assay [11], 11800 nM (active); in [16], 23500 nM (active); in assay [4], 18700 nM (active); in assay [12] it was 20900 nM (active); in assay [13], 7430 nM (active). Further, the Potency in [9] is 9350 nM (active); in assay [17], 9350 nM (active); in assay [14], 14800 nM (active).
For `C[C@]12CC[C@H]3[C@@H](CCC4=CC(=O)CC[C@@]43C)[C@H]1CC[C@H]2OC(=O)CCC1CCCC1`, the Potency result in assay [1], in assay [2], in assay [4], in assay [5], in [17] and in assay [14] was “inactive” each time. Moreover, the Potency in assay [3] was 16600 nM (active).
`COc1ccc(CC2NCCc3cc(OC)c(OC)cc32)cc1OC` (centres undefined): the Potency result in assay [1], in [2], in assay [3], in assay [16], in [4] and in assay [5] was “inactive” in each case. The Potency entry in [18], in assay [6], in assay [9], in assay [14] and in [10] was “inactive” throughout.
`O=S(=O)(F)Cc1ccccc1`: the Potency entry in assay [1], in [3], in assay [11], in assay [15], in assay [16] and in assay [4] was “inactive” each time. Also, the Potency result in assay [5] and in assay [9] was “inactive” in each case. In addition, the Potency in assay [2] is 2960 nM (active); in assay [12] it was 9350 nM (active); in [13], 1180 nM (active); in [17], 2640 nM (active).
Regarding `CC=C(C)C(=O)O[C@H]1C(C)=C2[C@@H]3OC(=O)[C@@](C)(O)[C@@]3(O)[C@@H](OC(=O)CCC)C[C@](C)(OC(C)=O)[C@@H]2[C@@H]1OC(=O)CCCCCCC`, the Potency was 26.4 nM (active) in assay [1]; 235 nM (active) in assay [2]; 37.2 nM (active) in assay [3]; 29.6 nM (active) in [15]; 332 nM (active) in assay [12]; 264 nM (active) in [6]. The Potency in [13] is 93.5 nM (active); in assay [9], 526 nM (active). Moreover, the Potency result in assay [4] and in assay [14] was “inactive” in each case.
Take `C[C@@H]1O[C@@H](O[C@@H]2C=C3CC[C@@H]4[C@@H](CC[C@]5(C)[C@H](c6ccc(=O)oc6)CC[C@@]45O)[C@@]3(C)CC2)[C@H](O)[C@H](O)[C@H]1O`: the Potency is 8.3 nM (active) in assay [1]; 26.4 nM (active) in assay [2]; 20.9 nM (active) in [3]; 20.9 nM (active) in [15]; 9.3 nM (active) in assay [16]; 20.9 nM (active) in assay [4]. Besides, the Potency in assay [18] was 14.8 nM (active); in assay [12], 29.6 nM (active); in assay [6] it was 29.6 nM (active); in [7], 13.2 nM (active); in [13], 26.4 nM (active); in [9] it was 41.8 nM (active). Moreover, the Potency in assay [17] is 23.5 nM (active); in assay [14], 8.3 nM (active).
With `COc1cc([C@@H]2c3cc4c(cc3[C@@H](O)C3COC(=O)C32)OCO4)cc(OC)c1O` (some centres undefined), the Potency is 6.6 nM (active) in [1]; 26.4 nM (active) in [2]; 46.9 nM (active) in [3]; 1 nM (active) in assay [11]; 20.9 nM (active) in assay [15]; 8.3 nM (active) in [16]. In addition, the Potency in [4] was 18.7 nM (active); in assay [5], 18.7 nM (active); in assay [6] it was 33.2 nM (active); in assay [7], 4.2 nM (active); in assay [13], 41.8 nM (active); in assay [9], 52.6 nM (active). In addition, the Potency in assay [14] is 14.8 nM (active).
Consider `C[C@]12CCC(=O)C(O)=C1CC[C@@H]1[C@H]3CCC(=O)[C@@]3(C)CC[C@@H]12`, for which the Potency result in [1], in [2], in assay [3], in [11], in assay [16] and in assay [4] was “inactive” in each case. Also, the Potency entry in assay [5], in [12], in assay [6], in assay [9] and in assay [14] was “inactive” each time. Besides, the Potency in assay [10] is 20900 nM (active).
Turning to `C[C@H]([C@H](O)CCC(C)(C)O)[C@H]1CC[C@@]2(O)C3=CC(=O)[C@@H]4C[C@@H](O)[C@@H](O)C[C@]4(C)[C@@H]3CC[C@]12C`, the Potency result in [1], in assay [2], in assay [3], in [16], in assay [4] and in assay [5] was “inactive” in each case. Besides, the Potency result in [12], in assay [6], in [13], in assay [9] and in [14] was “inactive” each time.
